Screen size: about 340,000 compounds; about 2,800 (0.82%) were called active.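 How the source made its calls: active means B-score under library mean minus 4 SD, starting fluorescence ratio at most library mean plus 5 SD; inactive means the rest.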 This excerpt belongs to a sample that is enriched for actives.

The target of this assay is Potassium channel subfamily K member 3 (Homo sapiens) (UniProt O14649). In words: blockers of TASK1 two-pore potassium channel – CHO cells, FluxOR thallium flux, B-score, primary screen (AID 602410).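 On B-score: more negative B-score means stronger inhibition of thallium flux through KCNK3.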 Conditions: CHO-KCNK3 thallium flux, FluxOR fluorescence, at 10 µM; hits give low values.
Sequence of Potassium channel subfamily K member 3 (Homo sapiens) (O14649 whole entry, looked up): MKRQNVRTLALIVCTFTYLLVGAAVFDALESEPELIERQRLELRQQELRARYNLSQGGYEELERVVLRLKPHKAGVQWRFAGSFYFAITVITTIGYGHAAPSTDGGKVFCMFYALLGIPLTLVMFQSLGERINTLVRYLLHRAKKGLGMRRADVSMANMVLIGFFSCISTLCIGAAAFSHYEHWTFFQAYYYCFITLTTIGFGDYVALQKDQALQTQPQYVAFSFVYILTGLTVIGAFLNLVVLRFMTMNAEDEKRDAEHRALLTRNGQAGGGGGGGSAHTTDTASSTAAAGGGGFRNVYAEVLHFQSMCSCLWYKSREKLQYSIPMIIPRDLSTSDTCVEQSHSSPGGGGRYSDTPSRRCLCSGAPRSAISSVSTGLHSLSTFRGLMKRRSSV
Take `COc1ccccc1N1CCN(c2nc(C)cc(=O)[nH]2)CC1`: the B-score result was “inactive”.
For the compound `O=S(=O)(NC1CCCCC1N1CCCCC1)c1ccc(Cl)cc1` (stereo not drawn), the B-score result was “inactive”.
The entry for `CCc1nnc(NC(=O)c2cc(S(=O)(=O)N3CCCCC3)ccc2C)s1` is “inactive”; for `O=C(N/N=C/c1sc(N2CCCCC2)nc1-c1cccs1)c1cccnc1` it is -10.7 (active); for `COCCn1c(=O)[nH]c2cc(C(=O)NCc3cccnc3)ccc2c1=O` it is “inactive”.
The entry for `COc1ccccc1OCC(=O)Nc1ccccc1C(=O)NC1CC1` is “inactive”.
The entry for `COc1c(N2CCN(C(=S)Nc3ccccc3F)C(C)C2)c(F)cc2c(=O)c(C(=O)O)cn(C3CC3)c12` (stereo not drawn) is “inactive”.
For `CCOc1ccc2oc(C(=O)N(CC)CC(=O)Nc3ccc(NC(C)=O)cc3)c(C)c2c1`, the B-score entry was “inactive”.
For the compound `COc1ccc(CC(=O)NCc2nnc(SCC(=O)Nc3nccs3)n2C)cc1`, the B-score entry was “inactive”.
The entry for `CC(NCC(=O)Nc1cc(Cl)cc(Cl)c1)c1ccccc1` (stereo not drawn) is “inactive”; for `c1ccc(C2c3[nH]c4ccccc4c3CCN2Cc2cccn2-c2cccnc2)nc1` (stereo not drawn) it is “inactive”.
The entry for `CC(C)C(=O)N1CCN(CCN=CC2=C(O)CC(c3ccco3)CC2=O)CC1` (stereo not drawn) is “inactive”.
The entry for `COc1ccccc1NC(=O)CCC(=O)N1CC(C)Oc2ccc(C)cc21` (stereo not drawn) is “inactive”; for `Cc1nn(CC(=O)Nc2ccc(N(C)C)cc2)c(C)c1[N+](=O)[O-]` it is “inactive”; for `c1ccc(C(c2ccccc2)N2CCN(Cc3nnnn3C3CCCCC3)CC2)cc1` it is -10.8 (active).
Turning to `Cc1ccc(Cl)cc1NC(=O)CN1CCN(S(=O)(=O)N2CCOCC2)CC1`, the B-score entry is “inactive”.
The figure for `O=C(N/N=C/c1cccc(OCc2ccccc2)c1)c1ccc(Br)o1` is -9.25 (active).
The entry for `O=C(CC1CCCCC1)Nc1c2c(nn1-c1ccc(F)cc1)CS(=O)(=O)C2` is “inactive”.
The entry for `Cc1c(C(=O)NCC2CCCO2)sc2nc(-c3ccccc3)cn12` (stereo not drawn) is “inactive”; for `CC(=O)c1c(C)[nH]c(C(=O)Nc2cc(S(=O)(=O)N(C)C)ccc2C)c1C` it is “inactive”.
In the case of `CCN(CC(=O)Nc1cc(Cl)ccc1C)C(=O)Cn1c(=O)cnc2ccccc21`, the B-score result is “inactive”.
As to `Cc1ccc(NCc2n[nH]c(=S)n2-c2ccccc2)cc1Cl`, the B-score entry is “inactive”.
On to `O=C(Nc1ccccc1-c1ccccc1)c1cccs1`, for which the B-score entry was “inactive”.
On to `CCn1c(SCC(=O)NC2CCCC2)nnc1-c1ccoc1C`, for which the B-score entry was “inactive”.
The figure for `CCc1ccc(-n2c(=S)sc3c(=O)n(-c4ccccc4OC)c(=S)[nH]c32)cc1` is -11 (active); for `Cc1cccc(C2c3c(n(C)c(=O)n(C)c3=O)N=C3c4ccccc4C(=O)C32)c1` (stereo not drawn) it is “inactive”.
The entry for `O=C(CSc1ccccc1)Nc1cc(Cl)ccc1Oc1ccccc1` is “inactive”; for `Cc1ccc(C(=O)N2CCCC(c3ccccc3)=N2)cc1` it is “inactive”.
The figure for `C=CCSc1nnc(N2C(=O)C(O)=C(C(=O)c3ccco3)C2c2ccc(F)cc2)s1` (stereo not drawn) is -10.6 (active); for `COc1ccc(C(=O)CSc2nnnn2C)c(OC)c1` it is “inactive”; for `COc1ccc2c(c1)c(=O)c(C(=O)c1ccc(Cl)cc1)cn2CC(=O)Nc1ccc(F)cc1` it is “inactive”.
For the compound `CCOc1ccc(C(CC(=O)O)NC(=O)C23CC4CC(CC(C4)C2)C3)cc1OC` (stereo not drawn), the B-score entry was “inactive”.
The figure for `Cc1nn(CC(=O)Nc2nc3ccccc3s2)c(C)c1[N+](=O)[O-]` is -10.5 (active).
The entry for `CC(NC(=S)Nc1ccccc1)C(c1cccs1)N1CCOCC1` (stereo not drawn) is “inactive”; for `COc1ccc(C(C)=O)cc1CN1C(=O)NC2(CCCCC2C)C1=O` (stereo not drawn) it is “inactive”; for `O=C1CCC[C@@H]2CC(N3CCCCC3)C[C@@H]3CCN1[C@H]23` (stereo partly drawn) it is “inactive”.
The entry for `O=C1C(Cl)=C(Oc2ccccc2)C(=O)c2ccccc21` is “inactive”; for `Cc1ccc(F)c(NC(=O)CCc2ccccc2)c1` it is “inactive”.
For the compound `Cc1cc(C)nc(NNC2=CC(=O)CC(C)(C)C2)n1`, the B-score entry was “inactive”.
As for `CCOc1ccc(N(CC(=O)OC)S(=O)(=O)c2c(C)noc2C)cc1`, the B-score result is “inactive”.
The entry for `O=C(CCl)Nc1ccc(Sc2ccc(NC(=O)CCl)cc2)cc1` is “inactive”; for `COc1ccc(CC(=O)Nc2nc(-c3ccc(F)c(F)c3)cs2)cc1OC` it is -12.4 (active).
The entry for `COc1ccccc1C(=O)NCC(=O)NCCSc1ccc(Br)cc1` is “inactive”; for `O=C(CSc1nnc(-c2ccncc2)n1-c1ccc(Cl)cc1)Nc1ccc(C(=O)O)cc1` it is “inactive”.
The entry for `CCOc1ccc(OCC)c(NC(=O)C2CCN(S(=O)(=O)c3c(C)noc3C)CC2)c1` is “inactive”.
Regarding `CCc1cc(C(N)=O)c(NC(=O)c2ccc(OC)cc2)s1`, the B-score result was “inactive”.
The figure for `CCCC(=O)Nc1ccc(Cl)c(NC(=O)c2ccc(Br)o2)c1` is -9.33 (active); for `CC1CCN(C(=O)/C(=C\c2ccccc2F)NC(=O)c2ccccc2)CC1` it is “inactive”.
As to `CCN(CC)C(=O)CN(c1cccc(OC)c1)S(=O)(=O)c1ccc(C)cc1`, the B-score result is “inactive”.
The figure for `Cc1ccc(NC(=O)c2cc([N+](=O)[O-])ccc2Cl)c(O)c1` is -10.1 (active); for `C=CCn1c(SCc2ccc(C(=O)NCCO)cc2)nc2ccccc2c1=O` it is “inactive”.
For the compound `COc1cccc(/C=N/Nc2ccc(S(=O)(=O)Nc3ccccc3C(=O)O)cc2[N+](=O)[O-])c1O`, the B-score result was “inactive”.
The entry for `COc1ccc(N(Cc2ccccc2)S(=O)(=O)c2cccc(C(=O)O)c2)cc1` is “inactive”.
With `CC(=O)N1CC[n+]2c(-c3ccc([N+](=O)[O-])cc3)csc21`, the B-score result was “inactive”.
The entry for `Cc1ccc(SCC(=O)Nc2nncs2)cc1` is “inactive”; for `CS(=O)(=O)c1ccc(-c2nnn(CC(=O)Nc3ccc4c(c3)OCCO4)n2)cc1` it is “inactive”.
The entry for `Cc1ccc(C(C)C)cc1OCC(=O)Nc1ccccc1N1CCCC1` is “inactive”; for `Cc1ccc(C)c(C(=O)COC(=O)Cn2[nH]c(=O)c3ccccc3c2=O)c1` it is -9.1 (active); for `O=C(NC1CCC(O)CC1)c1ccccc1OCc1ccc(F)cc1` (stereo not drawn) it is “inactive”.
For `FC(F)(F)c1cccc(N/N=C/c2ccccc2)c1`, the B-score entry is “inactive”.
For the compound `CCN(CC)CCN(C(=O)c1cc(Cl)sc1Cl)c1nc2cc3c(cc2s1)OCO3`, the B-score was -8.98 (active).
On to `O=C(Nc1ccccc1N1CCCC1)c1ccc2ccccc2c1`, for which the B-score is -8.97 (active).
The entry for `CC(C)[C@H](NC(=O)Nc1ccc(S(N)(=O)=O)cc1)C(=O)O` is “inactive”; for `O=C(Cc1ccc(S(=O)(=O)N2CCOCC2)s1)NCCOc1ccccc1F` it is “inactive”.
The entry for `COc1ccc(NC(=O)CN(C)C(=O)/C=C/c2cn(Cc3ccccc3)nc2-c2cccnc2)cc1` is “inactive”; for `O=C(CNC(=O)c1ccc(Br)o1)Nc1ccccc1` it is “inactive”.
The entry for `COC(=O)c1ccc(CNC(=O)C2CCC(=O)N(Cc3ccccn3)C2)cc1` (stereo not drawn) is “inactive”; for `O=[N+]([O-])c1cc2ccccc2nc1-c1ccccc1` it is “inactive”.

Source of the values: PubChem BioAssay AID602410 (Johns Hopkins Ion Channel Center, 2012).
